Measurements from PubChem BioAssay (EPA / NIEHS).
The source made the active and inactive calls. How the source made its calls: active means hit-call score of the fitted dose curve at least 0.9, where 1 is the maximum; inactive means score below 0.9.

Assays:
[1] = read-out: Urokinase-type plasminogen activator receptor (uPAR), PLAUR (gene 5329); test: BSK_CASM3C_uPAR: BioMAP Diversity Plus: CASM3C Assay for Urokinase-type plasminogen activator receptor (uPAR) Biomarker Activity (AID 2283054); details: primary human coronary artery smooth muscle cells; actives raise or lower the signal;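 further: cell-surface uPAR protein level quantified by ELISA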
[2] = read-out: Vascular cell adhesion molecule 1 (VCAM1), VCAM1 (gene 7412); test: BSK_CASM3C_VCAM1: BioMAP Diversity Plus: CASM3C Assay for Vascular cell adhesion molecule 1 (VCAM1) Biomarker Activity (AID 2283055); details: primary human coronary artery smooth muscle cells; actives raise or lower the signal;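 further: VCAM-1 protein level quantified by ELISA on the cells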
[3] = read-out: Collagen III, COL3A1 (gene 1281); test: BSK_hDFCGF_CollagenIII: BioMAP Diversity Plus: hDFCGF Assay for Collagen III Biomarker Activity (AID 2283056); details: primary human foreskin fibroblasts; actives raise or lower the signal
In short: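 Cells: human foreskin fibroblasts, primary. Dosing followed by 24 h incubation, then ELISA for collagen III. Both increases and decreases scored relative to DMSO.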

[4] = read-out: Epidermal growth factor receptor (EGFR), EGFR (gene 1956); test: BSK_hDFCGF_EGFR: BioMAP Diversity Plus: hDFCGF Assay for Epidermal growth factor receptor (EGFR) Biomarker Activity (AID 2283057); details: primary human foreskin fibroblasts; actives raise or lower the signal
In short: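 EGFR levels by ELISA in human dermal fibroblast cultures, 24 h post-treatment, fitted bidirectionally versus DMSO. Parallel wells stained with sulforhodamine B to detect overt cytotoxicity.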

[5] = read-out: Interleukin-8 (IL8), CXCL8 (gene 3576); test: BSK_hDFCGF_IL8: BioMAP Diversity Plus: hDFCGF Assay for Interleukin-8 (IL8) Biomarker Activity (AID 2283058); details: primary human foreskin fibroblasts; actives raise or lower the signal
In short: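 IL-8 levels from compound-treated primary human fibroblasts were read by ELISA at 24 h, with DMSO serving as baseline for bidirectional fitting.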

[6] = BSK_hDFCGF_Proliferation: Cell Proliferation Assessment in the BioMAP Diversity Plus: hDFCGF Assay (AID 2283059); details: primary human foreskin fibroblasts;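 further: curves fitted for both rise and fall of signal versus DMSO baseline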
In short: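 Steps: dose primary human dermal fibroblasts (foreskin); […] fix in 10% TCA; stain with 0.1% SRB; read 560 nm; fit gain or loss of signal against DMSO.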

[7] = read-out: Macrophage colony-stimulating factor (MCSF), CSF1 (gene 1435); test: BSK_hDFCGF_MCSF: BioMAP Diversity Plus: hDFCGF Assay for Macrophage colony-stimulating factor (MCSF) Biomarker Activity (AID 2283060); details: primary human foreskin fibroblasts; actives raise or lower the signal
In short: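 M-CSF levels, determined by ELISA, are taken at 24 h after dosing human skin fibroblasts. Responses in either direction are fitted with DMSO serving as the baseline.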

[8] = BSK_hDFCGF_SRB: Viability Assessment in the BioMAP Diversity Plus: hDFCGF Assay (AID 2283061); details: primary human foreskin fibroblasts;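 further: cells exposed to compound for 24 h before the read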
In short: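 Cells were dosed with test chemical, cultured 24 h, fixed with 10% TCA, then stained with 0.1% SRB and read at 560 nm. The fibroblasts were human foreskin primary cells, and DMSO served as baseline.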

[9] = read-out: TIMP metallopeptidase inhibitor 1 (TIMP1), TIMP1 (gene 7076); test: BSK_hDFCGF_TIMP1: BioMAP Diversity Plus: hDFCGF Assay for TIMP metallopeptidase inhibitor 1 (TIMP1) Biomarker Activity (AID 2283062); details: primary human foreskin fibroblasts; actives raise or lower the signal
In short: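 Fibroblasts from human foreskin are treated with test chemical and harvested at 24 h. TIMP-1 is quantified by ELISA, and gain or loss of signal is scored against DMSO.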

[10] = read-out: Monokine induced gamma interferon (MIG), CXCL9 (gene 4283); test: BSK_hDFCGF_MIG: BioMAP Diversity Plus: hDFCGF Assay for Monokine induced gamma interferon (MIG) Biomarker Activity (AID 2283063); details: primary human foreskin fibroblasts; actives raise or lower the signal
In short: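 MIG signal, determined by ELISA, reflects 24 h chemical exposure of human skin primary fibroblasts. DMSO serves as negative control and baseline.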

[11] = read-out: Matrix Metallopeptidase 1 (MMP1), MMP1 (gene 4312); test: BSK_hDFCGF_MMP1: BioMAP Diversity Plus: hDFCGF Assay for Matrix Metallopeptidase 1 (MMP1) Biomarker Activity (AID 2283064); details: primary human foreskin fibroblasts; actives raise or lower the signal
In short: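 ELISA read-out of MMP1 from human foreskin fibroblasts (primary skin cells), 24 h post-dose. Gain or loss of signal was fitted bidirectionally versus DMSO negative control; cytotoxicity was checked by SRB in parallel cultures.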

[12] = read-out: Vascular cell adhesion molecule 1 (VCAM1), VCAM1 (gene 7412); test: BSK_hDFCGF_VCAM1: BioMAP Diversity Plus: hDFCGF Assay for Vascular cell adhesion molecule 1 (VCAM1) Biomarker Activity (AID 2283065); details: primary human foreskin fibroblasts; actives raise or lower the signal;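 on AC50: VCAM-1 protein level quantified by ELISA after 24 h chemical exposure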
In short: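 Cells are dosed, cultured for 24 h, then VCAM-1 is quantified by ELISA; signal increases and decreases are both fitted relative to DMSO.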

[13] = read-out: Plasminogen activator inhibitor-1 (PAI1), SERPINE1 (gene 5054); test: BSK_hDFCGF_PAI1: BioMAP Diversity Plus: hDFCGF Assay for Plasminogen activator inhibitor-1 (PAI1) Biomarker Activity (AID 2283066); details: primary human foreskin fibroblasts; actives raise or lower the signal
In short: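 PAI-1 levels in human dermal foreskin fibroblasts were quantified by ELISA 24 h after dosing, with gain or loss analysed against DMSO. Overt cytotoxicity was checked by sulforhodamine B total-protein staining in parallel cultures.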

[14] = read-out: Intercellular Adhesion Molecule 1 (ICAM1), ICAM1 (gene 3383); test: BSK_KF3CT_ICAM1: BioMAP Diversity Plus: KF3CT Assay for Intercellular Adhesion Molecule 1 (ICAM1) Biomarker Activity (AID 2283067); details: primary human keratinocytes with fibroblasts; actives raise or lower the signal
In short: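 Dose the keratinocyte/fibroblast co-culture, wait 24 h, measure ICAM-1 by ELISA, then fit increases or decreases against DMSO. Cytotoxicity is checked in parallel cultures by SRB total-protein staining.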

[15] = read-out: Interferon-gamma inducible Protein 10 (IP10), CXCL10 (gene 3627); test: BSK_KF3CT_IP10: BioMAP Diversity Plus: KF3CT Assay for Interferon-gamma inducible Protein 10 (IP10) Biomarker Activity (AID 2283068); details: primary human keratinocytes with fibroblasts; actives raise or lower the signal
In short: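 KF3CT co-culture (keratinocytes + foreskin fibroblasts), 24 h compound, IP-10 by ELISA; bidirectional fit vs DMSO baseline.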

[16] = read-out: Interleukin-1 alpha (IL1a), IL1A (gene 3552); test: BSK_KF3CT_IL1a: BioMAP Diversity Plus: KF3CT Assay for Interleukin-1 alpha (IL1a) Biomarker Activity (AID 2283070); details: primary human keratinocytes with fibroblasts; actives raise or lower the signal
In short: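 Primary skin co-culture (keratinocytes, foreskin fibroblasts), 24 h exposure; ELISA for IL-1a; bidirectional curve fit vs DMSO.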

[17] = read-out: TIMP metallopeptidase inhibitor 2 (TIMP2), TIMP2 (gene 7077); test: BSK_KF3CT_TIMP2: BioMAP Diversity Plus: KF3CT Assay for TIMP metallopeptidase inhibitor 2 (TIMP2) Biomarker Activity (AID 2283071); details: primary human keratinocytes with fibroblasts; actives raise or lower the signal
In short: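 TIMP-2 measured by ELISA at 24 h in human keratinocyte/fibroblast primary co-cultures exposed to chemicals. Both increases and decreases were fitted against DMSO. Parallel cultures were stained with SRB for total protein as an overt-cytotoxicity check.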

[18] = read-out: Transforming growth factor beta 1 (TGFb1), TGFB1 (gene 7040); test: BSK_KF3CT_TGFb1: BioMAP Diversity Plus: KF3CT Assay for Transforming growth factor beta 1 (TGFb1) Biomarker Activity (AID 2283072); details: primary human keratinocytes with fibroblasts; actives raise or lower the signal
In short: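 ELISA quantifies TGF-b1 at 24 h post-dose in a primary human skin co-culture of keratinocytes and fibroblasts, with gain or loss judged against DMSO. Parallel SRB total-protein staining flags overt cytotoxicity.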

[19] = read-out: C-C motif chemokine 2 (Homo sapiens) (UniProt P13500); test: BSK_KF3CT_MCP1: BioMAP Diversity Plus: KF3CT Assay for Monocyte Chemoattractant Protein 1 (MCP1/CCL2) Biomarker Activity (AID 2283073); details: primary human keratinocytes with fibroblasts; actives raise or lower the signal
In short: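 Keratinocytes and foreskin fibroblasts were co-cultured, dosed with chemical, and sampled 24 h later. MCP-1 was quantified by ELISA, and the endpoint was analyzed with bidirectional fitting using DMSO as negative control.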

[20] = read-out: Matrix Metallopeptidase 9 (MMP9), MMP9 (gene 4318); test: BSK_KF3CT_MMP9: BioMAP Diversity Plus: KF3CT Assay for Matrix Metallopeptidase 9 (MMP9) Biomarker Activity (AID 2283074); details: primary human keratinocytes with fibroblasts; actives raise or lower the signal;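 on AC50: MMP9 protein level quantified by ELISA in the co-culture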
In short: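 ELISA read-out of MMP-9 at 24 h post-dosing in a co-culture of human skin keratinocytes and foreskin fibroblasts. Gain or loss of signal was fitted in both directions against DMSO.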

For `C=CCOc1c(Br)cc(Br)cc1Br`, the AC50 [1] was 33.5 µM (active), the AC50 [2] was 32.3 µM (active) and the AC50 [3] was 20 µM (active). For the same compound, the outcome [4] was “inactive”, the outcome [5] was “inactive” and the AC50 [6] was 10.3 µM (active). For the same compound, the AC50 [7] was 12.5 µM (active), the AC50 [8] was 25.7 µM (active) and the AC50 [9] was 8.19 µM (active). For the same compound, the AC50 [10] was 20 µM (active), the AC50 [11] was 30.3 µM (active) and the AC50 [12] was 33.1 µM (active). For the same compound, the AC50 [13] was 20 µM (active), the AC50 [14] was 30.7 µM (active) and the AC50 [15] was 38.9 µM (active). For the same compound, the AC50 [16] was 20 µM (active), the AC50 [17] was 11.4 µM (active) and the AC50 [18] was 9.26 µM (active). The AC50 [19] was 12.2 µM (active) and the AC50 [20] was 20 µM (active).
In the case of `CCO[Si](CCCN=C=O)(OCC)OCC`, the outcome [1] is reported as “inactive”, the outcome [2] is reported as “inactive” and the outcome [3] is reported as “inactive”. The outcome [4] was “inactive”, the outcome [5] was “inactive” and the outcome [6] was “inactive”. For the same compound, the outcome [7] was “inactive”, the outcome [8] was “inactive” and the outcome [9] was “inactive”. For the same compound, the outcome [10] was “inactive”, the outcome [11] was “inactive” and the outcome [12] was “inactive”. For the same compound, the outcome [13] was “inactive”, the outcome [14] was “inactive” and the outcome [15] was “inactive”. For the same compound, the outcome [16] was “inactive”, the outcome [17] was “inactive” and the outcome [18] was “inactive”. The outcome [19] was “inactive” and the outcome [20] was “inactive”.
For `CCO[Si](C)(OCC)OCC`, the outcome [1] was “inactive”, the outcome [2] was “inactive” and the outcome [3] was “inactive”. The outcome [4] was “inactive”, the outcome [5] was “inactive” and the outcome [6] was “inactive”. The outcome [7] was “inactive”, the outcome [8] was “inactive” and the outcome [9] was “inactive”. The outcome [10] was “inactive”, the outcome [11] was “inactive” and the outcome [12] was “inactive”. The outcome [13] was “inactive”, the outcome [14] was “inactive” and the outcome [15] was “inactive”. For the same compound, the outcome [16] was “inactive”, the outcome [17] was “inactive” and the outcome [19] was “inactive”. For the same compound, the outcome [20] was “inactive”.
For `CCCCCCCCCCCCCCCC[N+](C)(C)CC`, the AC50 [1] was 3.16 µM (active), the AC50 [2] was 4.21 µM (active) and the AC50 [3] was 0.447 µM (active). The outcome [4] was “inactive”, the AC50 [5] was 12.4 µM (active) and the AC50 [6] was 0.484 µM (active). The AC50 [7] was 1.49 µM (active), the AC50 [8] was 1.28 µM (active) and the AC50 [9] was 1.89 µM (active). For the same compound, the AC50 [10] was 3.45 µM (active), the AC50 [11] was 4.94 µM (active) and the AC50 [12] was 1.82 µM (active). The AC50 [13] was 1.53 µM (active), the AC50 [14] was 4.6 µM (active) and the AC50 [15] was 2.96 µM (active). For the same compound, the AC50 [16] was 3.23 µM (active), the AC50 [17] was 2.15 µM (active) and the AC50 [18] was 7.9 µM (active). For the same compound, the AC50 [19] was 6.3 µM (active) and the AC50 [20] was 1.68 µM (active).
With `CCCCC/C=C\C/C=C\CCCCCCCC(=O)OC` the AC50 [1] was 28.7 µM (active), the AC50 [2] was 21.6 µM (active) and the AC50 [3] was 27.8 µM (active). The outcome [4] was “inactive”, the outcome [5] was “inactive” and the AC50 [6] was 5.85 µM (active). The AC50 [7] was 26.5 µM (active), the AC50 [8] was 31.5 µM (active) and the AC50 [9] was 29.3 µM (active). For the same compound, the AC50 [10] was 35.3 µM (active), the AC50 [11] was 33.4 µM (active) and the AC50 [12] was 26.9 µM (active). For the same compound, the AC50 [13] was 28.9 µM (active), the AC50 [14] was 31.4 µM (active) and the AC50 [15] was 29 µM (active). The AC50 [16] was 26.9 µM (active), the AC50 [17] was 30 µM (active) and the AC50 [18] was 16.4 µM (active). For the same compound, the AC50 [19] was 28.7 µM (active) and the AC50 [20] was 26.7 µM (active).
